DYRK1A inh – Dyrk1A (rat) kinase inhibition. Q63470. ADP-Glo luminescence, NFATc1 peptide. inhibition, % at 12.5 µM. 0.43% of 310,000 active. AID 504441; in the data active means inhibition above about 50%
GC-B act – GC-B (human) receptor activation; 0.11% of 370,000 active; P20594; AID 1920062; HEK293-GC-B cells, CNP EC30, cGMP TR-FRET; 0% at EC30 CNP, 100% saturating CNP; activation, % at 10 µM;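 active means activation at 10 µM reaching about 35% in either raw or pattern-adjusted values, limit read from the data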
HSF1 activator – increases HSF-1 driven luciferase reporter signal; activation, % at 9 µM; 1.7% of 300,000 active; NIH3T3-HGL HSF-1 luciferase reporter, MG132, 8 h; 100% = twice DMSO control signal;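 active means mean replicate activation of at least 50% with a set share of replicates each reaching 50%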
NPR1 activator – GC-A (human) enzyme activation. P16066. HEK293 GC-A cells, cGMP TR-FRET, EC30 ANP; 0% at EC30 ANP, 100% saturating ANP. activation, % at 10 µM. 0.14% of 370,000 active; in the data active means activation above about 40%
Target sequence (P16066 whole entry, looked up): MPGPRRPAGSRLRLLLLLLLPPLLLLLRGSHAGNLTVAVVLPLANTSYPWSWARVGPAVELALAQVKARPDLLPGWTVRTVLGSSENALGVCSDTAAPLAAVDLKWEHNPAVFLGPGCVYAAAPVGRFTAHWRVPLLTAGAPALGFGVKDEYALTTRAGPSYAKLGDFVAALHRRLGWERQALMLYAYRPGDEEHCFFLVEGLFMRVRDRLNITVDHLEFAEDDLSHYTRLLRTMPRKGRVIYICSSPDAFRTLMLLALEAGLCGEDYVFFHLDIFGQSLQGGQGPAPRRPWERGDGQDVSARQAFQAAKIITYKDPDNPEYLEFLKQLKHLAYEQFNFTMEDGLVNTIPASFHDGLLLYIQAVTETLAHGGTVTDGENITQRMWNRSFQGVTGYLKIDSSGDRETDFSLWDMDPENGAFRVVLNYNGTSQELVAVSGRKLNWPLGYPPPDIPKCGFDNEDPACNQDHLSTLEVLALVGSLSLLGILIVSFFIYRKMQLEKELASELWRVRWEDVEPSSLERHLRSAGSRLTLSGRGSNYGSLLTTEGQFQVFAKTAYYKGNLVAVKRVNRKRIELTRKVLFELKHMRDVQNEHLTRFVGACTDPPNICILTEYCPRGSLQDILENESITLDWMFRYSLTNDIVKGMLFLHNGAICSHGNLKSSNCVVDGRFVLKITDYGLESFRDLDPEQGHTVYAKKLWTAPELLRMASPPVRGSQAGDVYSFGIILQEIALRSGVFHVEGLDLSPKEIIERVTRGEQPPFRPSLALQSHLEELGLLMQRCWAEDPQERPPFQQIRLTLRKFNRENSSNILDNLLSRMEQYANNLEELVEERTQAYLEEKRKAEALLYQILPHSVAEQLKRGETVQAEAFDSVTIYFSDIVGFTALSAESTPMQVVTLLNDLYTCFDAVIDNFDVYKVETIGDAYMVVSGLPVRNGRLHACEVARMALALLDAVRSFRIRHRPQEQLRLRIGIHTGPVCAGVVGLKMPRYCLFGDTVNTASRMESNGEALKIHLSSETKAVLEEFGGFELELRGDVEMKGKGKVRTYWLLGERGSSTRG
aDG glyco act – alpha-DG glycosylation activation | Pro5-aDG cells, alpha-DG glycosylation AlphaScreen (IIH6); 0% Pro5, 100% B10-LARGE cell signal | activation, % at 10 µM | 0.22% of 360,000 active;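 active means activation of at least 8% versus controls, or a plate z-score of at least 8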;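 further: Pro5 are CHO cells carrying HIG-tagged alpha-DG that lacks glycosylation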
HSF1 inh – HSF1 inhibition. NIH3T3-HGL HSE-luciferase, MG132-induced, luminescence 8 h; hits give low values. activity change, negative = inhibition, % at 7.5 µM (by protocol). 0.77% of 300,000 active;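 active means more than half of replicate wells show activity change below -50%, luminescence cut by over half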;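 further: luciferase reports HSF-1 transcriptional activity via heat shock element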
Numbers stand for hits; 0 = inactive; - = not tested or not shown. Only some compounds are listed: those with a hit (about 2.5% of all), similar ones and a draw of the others.

SMILES	DYRK1A inh	GC-B act	HSF1 activator	NPR1 activator	aDG glyco act	HSF1 inh
CN(Cc1ccccc1)C(=C(Cl)Cl)/C(=C1/NCCN1Cc1ccc(Cl)nc1)[N+](=O)[O-]	0	0	0	0	0	0
CC(C)(C)n1nnnc1C(c1cc2ccccc2o1)N1CCC2(CC1)C(=O)NCN2c1ccccc1 (stereo not given)	-	0	-	0	0	-
N#CC1=C(N)Oc2cc(O)ccc2C1c1ccc2c(c1)OCO2 (stereo not given)	0	0	0	44.4	0	0
CC1=CC2OC3CC4OC(=O)C=CC=CC(C(C)O)OCC(O)C(C)CC(=O)OCC2(CC1O)C4(C)C31CO1 (stereo not given)	0	0	-	0	0	-
CCN1CCN(CC(=O)c2c(C)n(Cc3ccccc3)c3ccc(OC)cc23)CC1	0	0	0	0	0	0
CCn1c(O)c(C=Nc2ccc(N3CCOCC3)c(Br)c2)c(=O)n(CC)c1=S	0	0	0	0	0	-67.0
CCn1c(O)c(C=Nc2ccc(N3CCOCC3)cc2)c(=O)n(CC)c1=S	0	0	0	0	0	0
COc1ccc(-n2c(/C=C/c3ccc(O)cc3)nc3ccccc3c2=O)cc1	0	0	0	0	0	0
S=P(N1CCCCCC1)(N1CC1)N1CC1	0	0	-	0	0	-
CC(=O)c1cn(Cc2ccccc2C#N)c2ccccc12	0	0	0	0	7.5	0
CCCCCc1nc2ccccc2c(=O)n1-c1ccc(Cl)cc1[N+](=O)[O-]	0	0	0	0	0	0
CC(O)C1C=CC=CC(=O)OC2CC3OC4C5OC5(C)CCC4(COC(=O)C4OC4(C)C(O)CO1)C2(C)C31CO1 (stereo not given)	0	0	90.9	0	0	90.9
CCCCCCn1c(N)c(C(=O)NCCN2CCOCC2)c2nc3ccccc3nc21	0	35.7	0	0	0	0
CCOC(=O)c1c(C)n(Cc2ccccc2)c2ccc(O)cc12	-	0	0	85.9	0	0
C=CCN1CCc2cccc3c2[C@H]1Cc1ccc(O)c(O)c1-3	-	0	95.4	0	0	0
CC1=CC2OC3CC4OC(=O)C=CC=CC(=O)OCCC(C)C(O)C(=O)OCC2(CC1O)C4(C)C31CO1 (stereo not given)	0	-	92.4	-	0	92.4
COC(=O)C1=C(c2ccccc2OCc2ccccc2)C[C@@H]2CC[C@H]1N2C(=O)NCc1ccc(OC)c(OC)c1	0	0	-	0	0	-
COc1ccccc1N1C(=O)NC(=O)/C(=C\c2cnn(-c3ccccc3)c2)C1=O	0	0	0	52.1	0	0
CN1C(=O)C(=Cc2c(OCc3cnc(Cl)s3)ccc3ccccc23)C(=O)N(C)C1=O	0	0	60.9	0	0	0
CN1C(=O)C(=Cc2ccc(SC3CCCCC3)o2)C(=O)N(C)C1=O	0	0	0	46.5	0	0
CC(=O)OC1C(=O)OCC23CCC4(C)OC4C2OC2CC(OC(=O)C=CC=CC(=O)OCCC1C)C3(C)C21CO1 (stereo not given)	0	0	92.2	0	0	92.2
CCN1CCN(c2nc([N+](=O)[O-])nn2C)CC1	0	0	0	0	0	0
CN1C(=O)C(=Cc2ccccc2OCc2ccccc2Cl)C(=O)N(C)C1=O	0	0	0	0	0	0
NC(Cc1nc2ccccc2[nH]1)c1ccc(Cl)cc1 (stereo not given)	0	0	87.5	0	0	0
C[N+]1(CC2COC(c3ccco3)O2)CCCCC1 (stereo not given)	0	0	0	0	0	-66.4
SMILES	DYRK1A inh	GC-B act	HSF1 activator	NPR1 activator	aDG glyco act	HSF1 inh
CCN(C)C(C)Cc1cccc(C(F)(F)F)c1 (stereo not given)	-	0	-	0	-	-
c1ccc2c(c1)CNCc1cnnn1-2	-	0	-	0	0	-
C=COCCn1c(C)c(C(=O)OCC)c2cc(O)ccc21	0	0	0	0	0	0
N#CC(C#N)=Cc1ccc(N2CCOCC2)cc1	0	0	0	0	0	0
CCOc1ccccc1-n1c(O)c(C=Nc2ccc(N(CC)CC)cc2)c(=O)[nH]c1=O	0	0	0	0	0	0
COc1cc(/C=C(/C)[N+](=O)[O-])ccc1OCc1ccccc1Cl	0	-	128	-	0	0
S=C1CN=C(c2ccccc2)c2cc(Cl)ccc2N1	0	0	65	0	0	0
CCCc1nc2ccc(Br)cc2c(=O)n1-c1ccc([N+](=O)[O-])c(C(F)(F)F)c1	0	0	0	0	0	0
CN1CCCN(C(=O)COc2ccc(F)cc2Cl)CC1	0	0	0	0	0	0
COc1cc2c(cc1O)C[C@H]1NCCc3cc4c(c-2c31)OCO4	72.3	0	0	0	0	0
CCSC(=O)N1CCCCCC1	-	0	-	0	0	-
Cc1cccn2c(=O)c3c(nc12)N1CCCCC1C1(C3)C(=O)N(C)C(=O)N(C)C1=O (stereo not given)	-	0	0	0	0	0
COc1ccc2c(c1)[nH]c1c(C)nccc12	0	0	-	0	0	-
C=C1C(=O)O[C@@H]2C[C@@H](C)[C@@H]3C=CC(=O)[C@@]3(C)[C@@H](O)[C@H]12	0	0	0	0	0	-91.6
CC(=O)c1c(C)n(Cc2ccccc2)c2ccc(O)cc12	0	0	0	73.9	0	0
C[C@@H]1C[C@H]2OC(=O)C3(CO3)[C@H]2[C@H](O)[C@]2(C)C(=O)C3OC3[C@@H]12 (stereo not given in full)	-	-	0	-	-	0
CC1=C(C)CC2(C(=O)NC(=O)NC2=O)C(C)C1 (stereo not given)	0	0	-	0	0	-
CC(=O)c1ccc(OCC(=O)N2CCCC(N(C)Cc3ccccc3)C2)cc1 (stereo not given)	0	0	0	0	0	0
COC(=O)c1c(C)n(Cc2ccccc2)c2ccc(O)cc12	0	0	0	79.8	0	0
Cc1cccn2c(=O)c3c(nc12)N1CCC(Cc2ccccc2)CC1C1(C3)C(=O)N(C)C(=O)N(C)C1=O (stereo not given)	0	0	56.4	0	0	0
O=C1NC(=S)NC(=O)C1=Cc1cccn1-c1ccc(O)cc1	0	0	153.8	0	0	0
COc1ccc(C2=NCC(=S)Nc3ccc(Cl)cc32)cc1OC	0	0	0	0	0	0

Compound activity (PubChem)
